{
  "source": "PubChem BioAssay AID624117",
  "about": "(National Center for Advancing Translational Sciences (NCATS), 2012)",
  "note": "Inconclusive results are not listed. Entries that show only a call come without a potency. The source made the active and inactive calls. Calls come from the whole dose curve; as a rule, active = well fitted curve in the direction sought with a large enough effect; inconclusive = small, poorly fitted or top-dose-only effect, or another doubt; inactive = no such curve, though single readings can be large or run the other way.",
  "data": [
    {"assay": "qHTS Assay for Rab9 Promoter Activators: Hit Validation Using Renilla Luciferase Read-Out; note: potency is the fitted concentration of half-maximal effect", "conditions": "Huh7 NPC1 promoter Renilla luciferase reporter, 24 h; series mostly up to 76.9 µM", "text": "Niemann Pick Type C (NPC) is a rare neurodegenerative lipidosis that is characterized by lipid storage in the endosomal/lysosomal system. Treatment modalities for this devastating disease are currently non-existent due to the severe obstacles associated with accessing the central nervous system with proteins or genes. The majority of mutations causing NPC disease are missense mutations that are distributed throughout the length of the NPC1 protein, with the most prevalent being the I1061T allele. Although NPC1 mutant proteins may be functional, they are typically trapped in the ER due to misfolding. […] We have developed and optimized a cell based renilla luciferase reporter assay in 1536 well format for the identification of up-regulators of the mutant NPC1 promoter. This assay presents data on the validation of hits from the primary screen, which used a firefly luciferase read-out. NIH Chemical Genomics Center [NCGC] NIH Molecular Libraries Probe Production centers Network [MLPCN] MLPCN Grant: MH089375 Assay Submitter (PI): Yiannis A. Ioannou\nHuh7 cells stably expressing NPC promoter-luciferase will be seeded at 1,500 cells/well in 5 uL in 1,536-well white opaque plates with 23 nL/well of compound in DMSO solution. The assay plates will be incubated at 37 deg C for 24 hours, after which 3 uL/well BriteLite plus luciferase detection reagent mixture (Perkin Elmer) will be added. Luminescence signal will be measured in a ViewLux plate reader (Perkin Elmer) after a 10 minute incubation at the room temperature.", "values": [
      {"molecule": "COc1ccc(C)cc1N(C(=O)CNC(=O)c1ccco1)C(C(=O)NC1CCCC1)c1cccnc1", "note": "(stereo not given)", "Potency": "inactive"},
      {"molecule": "COC(=O)c1ccccc1S(=O)(=O)NNC(=O)Nc1ccccc1", "Potency": "inactive"},
      {"molecule": "Cc1ccc(C#N)c(SCC(=O)Nc2nccs2)n1", "Potency": "inactive"},
      {"molecule": "CCOC(=O)c1csc(COc2ccc(OC)cc2)n1", "Potency": "inactive"},
      {"molecule": "Nc1ccc(C(=O)Nc2ccccc2N)cc1", "Potency": "8.23 µM (active)"},
      {"molecule": "CCC(=O)NC(=S)Nc1ccc(N2CCOCC2)cc1", "Potency": "inactive"},
      {"molecule": "Cc1ccc(NC(=O)COC(=O)C2C3CC4OC(=O)C2C4C3)cc1Cl", "note": "(stereo not given)", "Potency": "inactive"},
      {"molecule": "CC1(C)CC(=O)c2c(O)c(-c3ccccc3)c(=O)n(-c3ccccc3)c2C1", "Potency": "inactive"},
      {"molecule": "O=C(COc1ccccc1F)Nc1ccc(-c2nc3ccccc3s2)cc1", "Potency": "inactive"},
      {"molecule": "O=C(CCS(=O)(=O)c1ccccc1)Nc1ccc(-c2nc3ccccc3s2)cc1", "Potency": "inactive"},
      {"molecule": "Cc1ccc2nc(Nc3ccc(Cl)cc3)c3nncn3c2c1", "Potency": "inactive"},
      {"molecule": "CCCCn1c(CCNC(=O)c2cccs2)nc2ccccc21", "Potency": "inactive"},
      {"molecule": "N#C/C(=N\\Nc1ccc(Cl)cc1)C(=N)N1CCCCC1", "Potency": "inactive"},
      {"molecule": "COc1ccc(NC(=O)CCCN2C(=O)C(c3ccccc3)Oc3cccnc32)cc1OC", "note": "(stereo not given)", "Potency": "inactive"},
      {"molecule": "CCc1cc(C(=O)Nc2ccccc2)cs1", "Potency": "inactive"},
      {"molecule": "COc1ccc2oc(=O)c(C(=O)NC(C)c3ccccc3)cc2c1", "note": "(stereo not given)", "Potency": "inactive"},
      {"molecule": "O=C(NCCc1ccccc1)c1cc2ncc(Br)cn2n1", "Potency": "inactive"},
      {"molecule": "CCCCCCOc1ccc(OC(=O)c2cccnc2)cc1", "Potency": "2.07 µM (active)"},
      {"molecule": "O=C(CSc1nccn1Cc1ccco1)Nc1ccccc1F", "Potency": "inactive"},
      {"molecule": "COC(=O)Nc1nc2ccc(Br)cc2s1", "Potency": "inactive"},
      {"molecule": "O=[N+]([O-])c1cnccc1Nc1ccc(F)cc1", "Potency": "inactive"},
      {"molecule": "CCOC(=O)CSc1nc2cc(C)ccc2cc1C#N", "Potency": "inactive"},
      {"molecule": "CC1=C(C(=O)OC2CCCC(C)C2)C(c2ccccc2)NC(=O)N1", "note": "(stereo not given)", "Potency": "inactive"},
      {"molecule": "COc1ccc(-c2nnc(SCC(=O)/C(C#N)=C(\\C)N)o2)cc1", "Potency": "inactive"},
      {"molecule": "CCN(C(=O)COC(=O)c1ccc(C=O)cc1)c1c(N)n(Cc2ccccc2)c(=O)[nH]c1=O", "Potency": "inactive"},
      {"molecule": "CCCC(C)NC(=O)c1ccc(OCc2ccc(Cl)cc2)c(OC)c1", "note": "(stereo not given)", "Potency": "inactive"},
      {"molecule": "Cc1nn(CCCC(=O)NCc2ccc(F)cc2)c(C)c1[N+](=O)[O-]", "Potency": "inactive"},
      {"molecule": "CCCN(CCC)CCCNC(=O)c1cc2cc3ccc(Cl)cc3nc2o1", "Potency": "inactive"},
      {"molecule": "Cc1ccc(NC(=O)c2c(O)c3ccccc3n(C)c2=O)nc1", "Potency": "inactive"},
      {"molecule": "Cc1nc(-c2ccccn2)sc1C(=O)Nc1ccc(F)cc1F", "Potency": "inactive"},
      {"molecule": "O=C(COC(=O)c1ccc(-c2nnc(-c3ccccc3)o2)cc1)c1ccccc1", "Potency": "inactive"},
      {"molecule": "COc1ccccc1OCCCC(=O)NCc1ccco1", "Potency": "inactive"},
      {"molecule": "O=C(CSc1nnc(-c2ccccn2)o1)Nc1ccccc1F", "Potency": "inactive"},
      {"molecule": "C=CCOC(=O)N1CCN(c2cccc(C(F)(F)F)c2)CC1", "Potency": "inactive"},
      {"molecule": "Cc1cc(C)c2c(N)c(C(=O)Nc3ccc([N+](=O)[O-])cc3)sc2n1", "Potency": "inactive"},
      {"molecule": "Cc1ccc(NC(=O)c2cccc(N3C(=O)CCC3=O)c2)nc1", "Potency": "inactive"},
      {"molecule": "O=C(CSc1ncccn1)Nc1cccc2ccccc12", "Potency": "inactive"},
      {"molecule": "CCCOC(=O)Cn1cnc2scc(-c3ccc(OC)cc3)c2c1=O", "Potency": "inactive"},
      {"molecule": "COCCNC(=O)C1CCC(CNS(=O)(=O)c2ccc(F)cc2)CC1", "note": "(stereo not given)", "Potency": "inactive"},
      {"molecule": "CC(=O)[C@@H]1[C@@H](C(=O)c2ccc(C)cc2)[C@]2(C(=O)Nc3ccccc32)[C@H]2C=Cc3cc(F)ccc3N12", "Potency": "inactive"}
    ]}
  ]
}
